Rows were chosen to be rich in hits. Some 9.3% of all compounds tested hit in one or more screens of this group.
Rab9 promoter act: activates the Rab9 promoter; Potency, µM (titrated, usually from 9.22 µM), for the others: top-dose activation, negative = inhibition, usual class: activators; AID 485297; Huh7 Rab9 promoter-luciferase reporter, luminescence, 24 h; 320,000 compounds, 2.8% hits; note: % of control where 0% means no effect; nearly all actives have a fitted effect of over 60% in size
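Luciferase signal after 10 min detection reagent at ambient indicates Rab9 promoter upregulation; stably transfected Huh7 cells were treated 24 h with compound in DMSO at 37 °C, 5% CO2.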
SMN2 splice enh: SMN2 splice variant enhancement. AID 1458. 210,000 compounds, 2.8% hits. Potency, µM (highest dose often 46.1 µM), inactives show top-dose activity change, positive = activation, hits mostly activators. HEK293 SMN2-luciferase splicing reporter, luminescence, 30-36 h; note: % of control where 0% means no effect; nearly all actives have a fitted effect of over 55% in size
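HEK293 cells carry an SMN2 minigene-luciferase reporter in which exon 7 inclusion puts luciferase in frame. Cells were seeded at 2000 cells/well, attached for 10-12 hours, then exposed to compounds for 30-36 hours at 37C before ONE-Glo luminescence.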
ELG1 DNA repair: inhibitors of ELG1-dependent DNA repair in HEK293T cells; HEK293T ELG1-luciferase reporter, luminescence, 16 h; DNA damage induced by 5-fluorouridine; Potency, µM (highest dose often 46.1 µM), for inactives: at the top dose activity change, negative = inhibition, most hits filed as inhibitors; 330,000 compounds, 2.3% hits; note: % is set by controls: 0 for no effect and ±100 for the full control effect; nearly all actives have a fitted effect of over 55% in size
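5-Fluorouridine DNA damage + compound/DMSO, 2,000 cells/well, 16 h, 37 °C/5% CO2. ONE-Glo, 30 min RT, luminescence. Readout = decrease in reporter signal.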
FLuc modulator: firefly luciferase modulation, counter-screen for miR-21 project; purified FLuc, Km substrates, luminescence inhibition; Potency, µM (titrated, usually from 57.5 µM), inactives show top-dose activity change, negative = inhibition, hits mostly inhibitors; 360,000 compounds, 6.9% hits; AID 588342;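 note: plate controls were vehicle for no effect and reference inhibitor for full effect; nearly all actives have a fitted effect of over 55% in size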
Target sequence (P08659 whole entry, looked up): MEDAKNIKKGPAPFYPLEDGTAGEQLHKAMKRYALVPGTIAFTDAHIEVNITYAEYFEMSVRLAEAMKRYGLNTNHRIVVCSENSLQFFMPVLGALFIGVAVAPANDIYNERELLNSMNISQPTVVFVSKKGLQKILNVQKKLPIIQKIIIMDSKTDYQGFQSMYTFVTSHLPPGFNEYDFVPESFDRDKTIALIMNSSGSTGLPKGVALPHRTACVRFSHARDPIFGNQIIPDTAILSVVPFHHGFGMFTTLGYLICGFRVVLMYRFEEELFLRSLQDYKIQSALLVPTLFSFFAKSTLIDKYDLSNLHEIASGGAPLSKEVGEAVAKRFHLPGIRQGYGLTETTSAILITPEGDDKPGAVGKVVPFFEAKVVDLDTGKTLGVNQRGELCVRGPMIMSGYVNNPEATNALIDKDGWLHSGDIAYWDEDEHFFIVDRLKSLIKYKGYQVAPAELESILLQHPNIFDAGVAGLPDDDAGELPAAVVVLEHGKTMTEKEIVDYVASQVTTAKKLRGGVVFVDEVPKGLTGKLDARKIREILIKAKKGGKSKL
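Biochemical qHTS of compounds, final roughly 60 µM downward over six points, against 10 nM purified firefly luciferase using Km concentrations of substrates (10 uM D-luciferin, 10 uM ATP) in Tris acetate pH 7.5 buffer; luminescence output.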
NPC1 promoter act: activators of NPC1 promoter | Huh7 NPC1 promoter luciferase reporter, 24 h | Potency, µM (highest dose often 9.22 µM), inactives show top-dose activation, most hits filed as activators | 320,000 compounds, 2.4% hits | AID 485313; note: % of control where 0% means no effect; nearly all actives have a fitted effect of over 60% in size
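Readout is luciferase luminescence, reflecting NPC1 promoter activation in stably transfected Huh7 cells after 24 h compound exposure at 37 °C in reduced-serum medium with 10% FBS.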
ELG1 genotox: genotoxicity induction in ELG1-luciferase HEK293T cells. HEK293T ELG1-luciferase reporter, luminescence, 16 h. 330,000 compounds, 1.3% hits. AID 504466. Potency, µM (titrated, usually from 46 µM), without a hit: at the highest dose activity change, positive = activation, usual class: activators; note: % of control where 0% means no effect; nearly all actives have a fitted effect of over 60% in size
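ELG1-luciferase HEK293T cells, 2,000/well; compound pinned in; 16 hr, 37 °C, 5% CO2; ONE-Glo, 30 min RT; luminescence on CCD imager.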
The depositor's hits bear a star; [ ] = another dose, or the depositor's remark. Calls come from the whole dose curve; as a rule, active = well fitted curve in the direction sought with a large enough effect; inconclusive = small, poorly fitted or top-dose-only effect, or another doubt; inactive = no such curve, though single readings can be large; an effect the other way counts as inactive or inconclusive. Potency is the fitted concentration of half-maximal effect.

C/C(=N\NC(=S)NCc1ccccc1)c1ccc(C(C)(C)C)cc1 was read as Rab9 promoter act -0.9%, SMN2 splice enh -29.8%, ELG1 DNA repair inconclusive, FLuc modulator 0.6%, NPC1 promoter act -0.8% and ELG1 genotox -3.2%.
Screening CC1CC1C(=O)OCC(=O)Nc1ccc(N=Nc2ccccc2)cc1 (centres undefined) returned Rab9 promoter act 1.78µM*, SMN2 splice enh 12.6µM*, ELG1 DNA repair inconclusive, FLuc modulator inconclusive, NPC1 promoter act 3.16µM* and ELG1 genotox 16.4µM*.
Screening O=C(CCC(=O)c1cccs1)OCC(=O)c1ccccc1 returned ELG1 DNA repair 3.5% and ELG1 genotox -1.5%.
`Cc1cc(C(=O)Nc2ccccc2C(=O)O)ccc1NC(=O)COc1cccc(C)c1C` gave Rab9 promoter act 14.2%, ELG1 DNA repair 22.4%, FLuc modulator 6.01µM*, NPC1 promoter act 15.7% and ELG1 genotox 28.7%.
For COc1ccc2oc(=Nc3ccc(C(=O)O)cc3)c(C(=O)NCc3ccco3)cc2c1 the results were Rab9 promoter act 4.7%, SMN2 splice enh -18.2%, ELG1 DNA repair -10.2%, FLuc modulator -18.3%, NPC1 promoter act -0.9% and ELG1 genotox -7.6%.
`CC(=O)Nc1cccc(NC(=O)Cc2cccs2)c1` gave Rab9 promoter act 1.4%, ELG1 DNA repair -9.3%, FLuc modulator 0.1%, NPC1 promoter act 0.3% and ELG1 genotox -1.8%.
For CCc1cc2c(=O)n(CC(=O)NC3CCCCC3)cnc2s1 the results were Rab9 promoter act 9.3%, ELG1 DNA repair 14.9%, FLuc modulator -0.9%, NPC1 promoter act -1.1% and ELG1 genotox 1.6%.
`C=CCNC(=O)c1c(Cl)cnn1-c1ccc(C)cc1` gave Rab9 promoter act 3.16µM*, ELG1 DNA repair inconclusive, FLuc modulator 16.9µM*, NPC1 promoter act 2µM* and ELG1 genotox inconclusive.
`Cc1cccc(NC(=O)c2cccc(C(=O)Nc3cccc(C)c3)c2)c1` gave Rab9 promoter act -3.0%[1.84 µM], ELG1 DNA repair 12.5%, FLuc modulator -7.5%, NPC1 promoter act 2.1% and ELG1 genotox 2.8%.
Screening Fc1ccc(OCc2nc(-c3cccs3)no2)cc1 returned Rab9 promoter act 2.51µM*, SMN2 splice enh inconclusive, ELG1 DNA repair inconclusive, FLuc modulator 10.7µM*, NPC1 promoter act 3.16µM* and ELG1 genotox inconclusive.
For CN(/N=C\c1ccc(O)c(O)c1)c1nc(-c2ccccc2)cc(-c2ccccc2)n1 the results were Rab9 promoter act -15.1%, SMN2 splice enh -5.4%, ELG1 DNA repair 13µM*, FLuc modulator -14.2%, NPC1 promoter act -11.4% and ELG1 genotox -2.7%.
O=C(Nc1ccc2c(c1)OCCO2)c1ccco1 was read as Rab9 promoter act 2.24µM*, SMN2 splice enh 10µM*, ELG1 DNA repair inconclusive, FLuc modulator 8.49µM*, NPC1 promoter act 2µM* and ELG1 genotox 3.66µM*.
For C=CCSc1nnc(-c2cc(C(C)(C)C)nn2Cc2ccc(F)cc2)n1C the results were Rab9 promoter act -3.3%, ELG1 DNA repair -20.8%, FLuc modulator -1.5%, NPC1 promoter act 3.0% and ELG1 genotox -5.5%.
`CN(C(=O)COC(=O)/C=C/c1cn(-c2ccccc2)nc1-c1ccc2c(c1)OCCO2)C1CCS(=O)(=O)C1` (centres undefined) gave Rab9 promoter act -8.0%, SMN2 splice enh 8.3%, ELG1 DNA repair 20.6µM*, FLuc modulator -7.5%, NPC1 promoter act -5.3% and ELG1 genotox -11.0%.
COc1ccc(N2CC(C(=O)Nc3nnc(SCC(=O)NC4CCCC4)s3)CC2=O)cc1 (centres undefined) was read as Rab9 promoter act 9.9%, ELG1 DNA repair -0.4%, FLuc modulator -0.9%, NPC1 promoter act -0.1% and ELG1 genotox 6.3%.
For Cn1c(=O)n(C)c2cc(NS(=O)(=O)c3ccc(Cl)cc3)c(NCc3ccccc3)cc21 the results were SMN2 splice enh 7.1% and FLuc modulator 15.1µM*.
`O=C(Nc1ccc2c(c1)OCO2)c1c(Cl)nc2sccn12` gave Rab9 promoter act 3.16µM*, SMN2 splice enh inconclusive, ELG1 DNA repair inconclusive, FLuc modulator inconclusive, NPC1 promoter act inconclusive and ELG1 genotox inconclusive.
C/C(C/C(C)=C1/SC(=S)NC1=O)=C1\SC(=S)NC1=O was read as Rab9 promoter act -0.2%, SMN2 splice enh 0.9%, ELG1 DNA repair 13.6%, FLuc modulator 26.9µM*, NPC1 promoter act -4.3% and ELG1 genotox 0.3%.
Screening O=C(Nc1ccccc1O)C(c1ccccc1)c1ccccc1 returned Rab9 promoter act -3.5%[1.84 µM], ELG1 DNA repair 4.61µM*, FLuc modulator 0.9%, NPC1 promoter act -20.1% and ELG1 genotox -10.1%.
`COc1ccccc1NC(=O)CSCc1cc(=O)n2ccsc2n1` gave Rab9 promoter act 0.9%, ELG1 DNA repair 1.9%, FLuc modulator 7.5%, NPC1 promoter act -4.1% and ELG1 genotox -2.1%.
For c1ccc2c(c1)Nc1nccnc1S2 the results were Rab9 promoter act 20.5%, SMN2 splice enh inconclusive, ELG1 DNA repair 23.9%, FLuc modulator 23.9µM*, NPC1 promoter act 10.2% and ELG1 genotox inconclusive.
`COc1ccccc1N1CCN(/N=C/c2ccc(C(=O)O)cc2)CC1` gave Rab9 promoter act 0.708µM*, ELG1 DNA repair inconclusive, FLuc modulator 2.69µM*, NPC1 promoter act 1µM* and ELG1 genotox inconclusive.
Screening COc1cccc(/C=C2/SC(=O)N(C)C2=O)c1OCc1ccc(C(=O)O)cc1 returned Rab9 promoter act -0.8%, ELG1 DNA repair 23.2%, FLuc modulator -2.6%, NPC1 promoter act -1.4% and ELG1 genotox 10.5%.
O=C(Nc1ccc(NC(=O)c2ccc(Cl)cc2Cl)cc1)c1ccc2c(c1)OCO2 was read as Rab9 promoter act 0.1%, ELG1 DNA repair 14.0%, FLuc modulator 0.1%, NPC1 promoter act -3.1% and ELG1 genotox 1.4%.
O=C(Nc1ccc2c(c1)CCC2)c1cnc(Cl)c(Cl)c1 was read as Rab9 promoter act 29.7%, SMN2 splice enh inconclusive, ELG1 DNA repair inconclusive, FLuc modulator 3.01µM*, NPC1 promoter act 2.7% and ELG1 genotox inconclusive.

Source: PubChem
